Many of the other results were omitted from the sample, so hits are more common in it than they were.
Shiga inhibitor: inhibitors of Shiga toxin in Vero cells; Vero cells, Shiga toxin protein synthesis inhibition reporter; inhibition, % at 38.7 µM; actives 9.2% (n = 290,000); AID 2315; in the data active = inhibition mostly above about 28%, no sharp cut-off; inactive = mostly below about 43%
TbPYK inhibitor: blocks Trypanosoma brucei pyruvate kinase; actives 0.12% (n = 410,000); TbPYK enzyme, Kinase-Glo Plus ATP luminescence, 45 min; Potency, µM (top dose mostly 76.8 µM), actives largely listed as inhibitors; Q57TT1; AID 624173; note: nearly all actives have a fitted effect of over 50% in size
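ADP (130 uM final) triggers the TbPYK reaction after compound addition; incubation is 45 min at room temperature. Kinase-Glo Plus is then added and luminescence imaged. Normalized data are fitted to concentration-effect curves.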
FBPA Giardia inh: blocks Giardia fructose-bisphosphate aldolase activity. Potency, µM (doses to about 59.6 µM), usual class: inhibitors. actives 0.71% (n = 290,000). purified Giardia FBPA. A8B2U2; note: nearly all actives have a fitted effect of over 55% in size
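Giardia FBPA (40 nM reagent) was preincubated 10 min at RT with compound (up to 57.5 uM final), then substrate plus GAPDH/TPI/NAD/arsenate coupling system with diaphorase/resazurin was added; resorufin fluorescence (525/598 nm) was read after 20 min.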
LmPK inh: inhibitors of Leishmania mexicana pyruvate kinase; Potency, µM (doses to about 57.5 µM), usual class: inhibitors; purified LmPK, Kinase-Glo ATP luminescence, 1 h; actives 0.37% (n = 290,000)
Target sequence (Q27686 whole entry, looked up): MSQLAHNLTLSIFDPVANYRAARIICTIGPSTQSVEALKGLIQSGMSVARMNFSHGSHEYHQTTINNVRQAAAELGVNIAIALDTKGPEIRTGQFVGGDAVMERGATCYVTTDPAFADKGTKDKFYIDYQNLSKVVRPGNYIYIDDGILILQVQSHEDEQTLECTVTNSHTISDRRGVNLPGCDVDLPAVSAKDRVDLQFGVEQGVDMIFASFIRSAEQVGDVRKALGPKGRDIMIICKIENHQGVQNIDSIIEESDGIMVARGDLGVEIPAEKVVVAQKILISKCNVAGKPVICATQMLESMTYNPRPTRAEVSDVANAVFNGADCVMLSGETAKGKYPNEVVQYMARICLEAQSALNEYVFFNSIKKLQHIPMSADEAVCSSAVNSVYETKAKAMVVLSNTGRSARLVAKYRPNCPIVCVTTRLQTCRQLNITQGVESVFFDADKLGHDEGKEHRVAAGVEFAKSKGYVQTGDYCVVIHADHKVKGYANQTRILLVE
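In 50 mM imidazole pH 7.2 with 7 mM MgCl2, LmPK (0.1 nM) turned over PEP (0.5 mM) and ADP (0.1 mM) for 1 h at room temperature. Luciferase read-out of ATP.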
RE007 growth inh: less growth of the S. pombe RE007 Vpr strain; AID 651644; Potency, µM (doses to about 92.2 µM), actives largely listed as inhibitors; S. pombe RE007 Vpr strain, BacTiter-Glo ATP luminescence, 24 h; actives 0.21% (n = 360,000); active = well fitted falling curve with a large enough effect; note: nearly all actives have a fitted effect of over 50% in size
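Fission yeast RE007 carrying one integrated HIV-1 vpr copy, seeded at OD 0.01 in PMG+AL medium with 23 nL pinned compound. Grown 24 h at 30 degrees; viability read by BacTiter-Glo luminescence after 5 min.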
Cycloheximide cs: counter-screen for Shiga toxin inhibitors: cycloheximide protein synthesis inhibition; AID 2314; cell reporter, cycloheximide protein synthesis inhibition counterscreen; max response, %; actives 12% (n = 300,000); in the data active = max response mostly above about 13%, no sharp cut-off; inactive = mostly below about 14%; note: read at 38.3 µM for the half of the compounds with a filed dose
Numbers stand for hits; - = inactive; ? = inconclusive; . = not tested or not shown. Unless noted, calls come from the whole dose curve; as a rule, active = well fitted curve in the direction sought with a large enough effect; inconclusive = small, poorly fitted or top-dose-only effect, or another doubt; inactive = no such curve, though single readings can be large; an effect the other way counts as inactive or inconclusive.

SMILES | Shiga inhibitor | TbPYK inhibitor | FBPA Giardia inh | LmPK inh | RE007 growth inh | Cycloheximide cs
CC(=O)Nc1ccc2nc(-c3ccccc3)cn2c1 | 107 | - | - | - | - | 40
Cc1ccc(SCC(=O)OC(C)C(=O)NC2CCCCC2C)c(C)c1 (configuration not stated) | . | - | . | . | - | .
CCOC(=O)c1nnc2c(-c3ccc(Cl)cc3)c(C)nn2c1C | . | - | . | . | . | .
CCOCC(O)COc1ccc(NC(=O)CC[S+](C)C)cc1 (configuration not stated) | . | - | . | . | . | .
Cc1ccc(-c2cc(C(=O)NCC3CCCO3)no2)cc1 (configuration not stated) | 49 | - | - | - | - | 48
COC(=O)Nc1nnc(/C=C/c2ccccc2)s1 | 49 | - | - | - | - | -
CN(C)c1ccc(C2CC(=O)C=C(Nc3ccccc3N)C2)cc1 (configuration not stated) | 68 | - | - | - | - | 40
Cc1oc2ncn(C)c(=O)c2c1C(=O)Nc1ccc(F)cc1 | . | - | . | . | . | .
CCOc1ccc(OCCC(=O)N(CCOC)c2c(N)n(Cc3ccccc3)c(=O)[nH]c2=O)cc1 | . | - | . | . | - | .
Cc1cc(NC(=O)c2ccc3c(c2)C(=O)N(C(C)(C)C)C3=O)no1 | - | - | - | - | - | 21
CC(=O)c1cccc(NC(=O)C2C3C=CC(C3)C2C(=O)O)c1 (configuration not stated) | - | - | - | - | - | -
Cc1ccc(N)c2c1OCCC2=O | - | - | - | - | - | -
Nc1nonc1-n1nnc(C(=O)N/N=C/C=C/c2ccccc2)c1CSC1=NCCS1 | 43 | - | - | - | - | 17
CCOC(=O)c1nn(-c2ccc(OCC)cc2)c2nc(-c3ccco3)c(C#N)c(=O)n12 | - | - | - | - | - | -
O=C(CCc1nnc(CCCCc2ccccc2)o1)NCc1cc(F)ccc1F | - | - | - | - | - | -
Cc1ccc(OCC(=O)N(Cc2ccc(N(C)C)cc2)CC2CCCO2)cc1C (configuration not stated) | . | - | . | . | . | .
O=C(O)c1ccc(-n2cc(-c3cc4ccccc4oc3=O)[nH]c2=S)cc1 | 64 | ? | - | ? | - | 32
CCOc1ccc(N(c2nc(-c3ccc(OC)c(OC)c3)no2)c2nc(-c3ccc(OC)c(OC)c3)no2)cc1 | . | - | . | . | . | .
CCn1ccc(C(=O)Nc2ccc(N(C)C(C)=O)cc2)n1 | 45 | - | - | - | - | 23
O=C(NNc1nc2cc3c(cc2s1)OCCO3)c1ccc(F)cc1 | - | - | - | - | - | 33
O=C(N1CCCC1)C(F)(F)Oc1ccc(F)cc1 | 32 | - | - | - | - | -
O=C(Nc1ccccc1C(F)(F)F)c1cc2ncc(CCCl)cn2n1 | 77 | - | - | - | - | 23
COCc1cc(S(=O)c2ccc(Cl)cc2)nc(C)n1 (configuration not stated) | - | - | - | - | - | 16.2
Cc1ccc(C)c(NC(=O)CCc2ccc(C)o2)c1 | - | - | - | - | - | -
CCOc1ccccc1C(=O)NN1C(=O)C2CCCCC2C1=O (configuration not stated) | - | - | - | - | - | -
SMILES | Shiga inhibitor | TbPYK inhibitor | FBPA Giardia inh | LmPK inh | RE007 growth inh | Cycloheximide cs
CCOC(=O)c1c(NC(=O)CSc2cn(CCNC(=O)c3ccc(OC)c(OC)c3)c3ccccc23)sc2c1CCC2 | . | - | . | . | . | .
CCCNC(=O)[C@@H]1CCCN1C(=O)[C@@H]1Cc2ccccc2CN1 | - | - | - | - | - | -
COc1ccc(NC(=O)c2[nH]nc3c2CSc2ccccc2-3)c(OC)c1 | . | - | . | . | . | .
C#C[C@@]1(O)CCC2C3CCc4cc(O)ccc4C3CC[C@@]21C (some centres not stated) | . | . | - | . | . | .
O=C(NCCc1c[nH]c2ccccc12)c1cc2sccc2n1Cc1ccccc1 | - | - | - | - | - | -
O=C(NCc1nc2ccccc2[nH]1)c1ccc(Cl)c(S(=O)(=O)N2CCCC2)c1 | - | - | - | - | - | 14
C[C@H](N)Cc1c[nH]c2ccc(OCc3cccs3)cc12 | . | . | - | . | . | .
COc1ccc(/C=N/N=C/c2ccc(OC)c(O)c2)cc1O | - | - | . | - | - | 35.8
COc1cccc(/C=N/NC(=O)c2cnccn2)c1O | 88.8 | - | - | - | - | 37.3
CCn1ccc(C(=O)Nc2ccc(Cl)cn2)n1 | - | - | - | - | - | 39
O=c1[nH]c(/C=C/c2ccc(Br)cc2)nc2ccccc12 | 85.1 | - | - | - | - | 44.6

Screening data (PubChem BioAssay)
